The text below walks through data of ChEMBL document CHEMBL4513216, “Probing the Open Global Health Chemical Diversity Library for Multistage-Active Starting Points for Next-Generation Antimalarials” (ACS Infect Dis, 2020).

Among all 69,000 compounds or so, about 8,600 (12%) showed an effect of 50% or more. This is one part of a sample in which strong results are shown more often than they occur.

This assay relates to Plasmodium berghei. The assay can be described thus: Screen against P. berghei liver stage (PbLuc), transformed with Luciferase, at 10uM. The class given is functional, HepG2. The following applies: tested at 10 uM.
On to `CCOc1ncccc1NC(=O)N1CCCN(C(=O)OC)CC1`, for which the INHIBITION is listed as -5.1%.
Under `COC[C@@H]1CCC[C@@]12CN(C(=O)C1CCOCC1)CCO2` stands 33.1%; under `O=C(CCOc1ccccc1)N1CCCC(n2cncn2)C1` (configuration not stated), -13.255%; under `CC(C)Cc1ccc(S(=O)(=O)Nc2ccc(=O)n(C)c2)cc1`, 88.5%.
In the case of `CCOc1ccc(CC(=O)N2CCN(c3nccn3CC)CC2)cc1`, the INHIBITION is 49.1%.
With `CN(Cc1n[nH]c2c1CCC2)c1nc(C2CCCC2)nc2c1CNC2` the figure was 26.8%; with `CCc1ccccc1Nc1noc2c1CN(C(=O)CCOC)CC2`, -5.71%.
`CCN(CC)c1ccc2ccc(C(=O)N3CCCCO3)cn12`: the INHIBITION amounted to 68.9%.
`O=C(NCCN1CCCCC1)c1ccn(-c2ccc(F)cc2)n1`: the INHIBITION is -2.53%.
Under `COCC1CN(CCOc2ccc(Cl)cc2)Cc2c1cnn2C` (configuration not stated) stands 53.9%; under `CC(=O)N1CCN(C(=O)c2[nH]nnc2Nc2ccccc2F)CC1`, -1.45%; under `CCOC(=O)c1nc(CC(=O)Nc2ccc3cc[nH]c3c2)no1`, 3.19%.
Under `CCC(=O)NC(C)c1ccccc1C` (configuration not stated) stands 10.06%; under `CCOc1ccc(C(=O)NC2CCN(c3ncccn3)CC2)cc1C`, 34.2%; under `C=C(C)COc1cccc(C(=O)NC(C)c2nnn[nH]2)c1` (configuration not stated), 52.1%.
On to `CNC(=O)COC1COC2(CCN(c3cnccn3)CC2)C1` (configuration not stated), for which the INHIBITION is 36.4%.
As to `c1csc(CN2CCC3(CC2)CCN(CC2CC2)CC3)n1`, the INHIBITION was 23.3%.
In the case of `Cc1cnn(CC2CN(Cc3nc4ccccc4nc3C)CCO2)c1` (configuration not stated), the INHIBITION is reported as 58%.
With `O=C(NCC1CCCO1)c1ccc(S(=O)(=O)NCCc2cn[nH]c2)cc1` (configuration not stated) the figure was -17.5%; with `CCc1nc(CN2CCCN(Cc3nnc(C4CC4)o3)CC2)no1`, 37.9%.
Regarding `CNC(=O)NC(=O)C(C)N1CCC(c2c[nH]c3ccc(OC)cc23)CC1` (configuration not stated), the INHIBITION is given as 61.5%.
Consider `CN(Cc1ccsc1)C(=O)CN1CCOC(Cn2cncn2)C1` (configuration not stated), for which the INHIBITION was found to be 5.7%.
Under `COCCCC1CCCN(C(=O)CCc2csc(N)n2)C1` (configuration not stated) stands 35.8%.
As to `Cc1noc(CNC(=O)N2CCN(c3nc(C)c(C)s3)CC2)n1`, the INHIBITION is 10.5%.
Turning to `CNC(=O)c1cccc(NC(=O)c2ccnc(N(C)C)c2)c1C`, the INHIBITION is recorded as 53.9%.
With `O=C(c1ncccn1)N1C[C@H]2CCC[C@@]2(COCc2cccnc2)C1` the figure was 45.5%; with `Cc1cc(C[C@@H]2COC[C@H]2NCc2ccc(Br)s2)on1`, 31.8%; with `CN(C)C(=O)[C@H]1C[C@H]2[C@H](CCN2Cc2ccc3c(c2)OCO3)O1`, 18.5%.
For `CC(c1ccncc1)N(CCN(C)C)C(=O)Nc1ccc(Cl)c(Cl)c1` (configuration not stated), the INHIBITION is on record as -32.1%.
On to `Cc1nc(N2CCC3(CCCN(CC4CC4)C3=O)C2)c2sccc2n1` (configuration not stated), for which the INHIBITION was found to be 82.9%.
With `Cc1ccc(CN2CCC3(CCC(=O)N3CC(=O)N(C)C)CC2)s1` the figure was -29.5%; with `CCc1nc(C2CCCN2C(=O)c2ccc(N(C)C)nn2)no1` (configuration not stated), 24.295%; with `Cc1cnc(C(=O)N2CCCC(n3nc(C)nc3C)C2)cn1` (configuration not stated), 7.12%.
For the compound `O=C1C[C@@H]2CC[C@H](CN1)N2C(=O)CCc1ccc2c(c1)OCO2`, the INHIBITION is 17.6%.
For the compound `O=C(O)CC(NC(=O)c1ccccc1OC(F)F)c1cccs1` (configuration not stated), the INHIBITION is recorded as 68.8%.
Under `COc1ccc(O[C@H]2COCCN(C(=O)c3ccno3)C2)cc1` stands -11.1%; under `N#Cc1ccc(CN2CCCN(C(=O)CCn3cncn3)CC2)cc1`, -14.3%; under `CN(CCc1noc(C2CC2)n1)C(=O)CN1C(=O)COc2ccccc21`, -37.9%.
For the compound `CCN(CC)C(=O)[C@@H]1C[C@H](NC(=O)c2ccn(C(C)(C)C)c2)CN1C`, the INHIBITION is on record as 21.7%.
On to `CCOC(=O)N1CCN(C(=O)c2cc(-c3ccc(Cl)cc3Cl)on2)CC1`, for which the INHIBITION worked out at -6.91%.
For the compound `Fc1cnc(N2CC[C@@H]3O[C@@H](COCc4ccccn4)CC[C@@H]32)nc1`, the INHIBITION is 18.5%.
With `COc1cc(NC(=O)C2CC(=O)N(c3cccc(Br)c3)C2)ncn1` (configuration not stated) the figure was 63.8%.
For `CC(CNC(=O)c1ccn(-c2ccc(F)cc2)n1)Cn1cccn1` (configuration not stated), the INHIBITION stood at 39.6%.
Take `Cc1ccccc1CNC(=O)c1ccccc1-n1cnc(CN)c1`: the INHIBITION amounted to 33.7%.
As to `Cc1cccc(C(=O)NC(C)CN2CCCC2=O)n1` (configuration not stated), the INHIBITION is on record as 4%.
For the compound `Cc1nc(CN(C)C2CCN(CC3CCCC3)C2)no1` (configuration not stated), the INHIBITION came out at -22.9%.
With `CCOc1ncccc1NC(=O)c1cc(C)sc1C`, the INHIBITION was -8.66%.
As to `CS(=O)(=O)NCC1CCCN(C(=O)Nc2ccccc2F)C1` (configuration not stated), the INHIBITION turned out to be 4.1%.
`CCn1cnnc1C1CCN(C(=O)c2cc3c(s2)CCCC3)CC1`: the INHIBITION is listed as 13.3%.
Consider `Cn1nc(C2CCCN(Cc3cc(F)cc(F)c3)C2)c2nccnc21` (configuration not stated), for which the INHIBITION was 36.4%.
With `CCCc1n[nH]c(C2CN(C(=O)c3cccnc3N(C)C)CCO2)n1` (configuration not stated) the figure was 16.9%; with `Cc1c(NC(C)C(C)C)cccc1C(=O)NCc1ccnn1C` (configuration not stated), 62.7%; with `CN(C)c1ncc(CN2CCC(c3nnsc3S(C)(=O)=O)CC2)cn1`, 51.2%.
Under `COC(=O)c1ccc(C(=O)NCc2ccc(Br)cc2)cn1` stands 45.8%; under `CC(Nc1ncnc2c1CCNC2)c1ccc2c(c1)CCCC2` (configuration not stated), 88.6%; under `Cn1cc(CN2C[C@@H]3COC[C@]3(COCC3CC3)C2)cn1`, 33.1%.
Consider `O=C(c1cnccn1)N1CCCC(Cc2ccccn2)C1` (configuration not stated), for which the INHIBITION is given as 31.8%.
Regarding `CCC(NC(=O)CCCN1CCCCC1)c1cn2cccnc2n1` (configuration not stated), the INHIBITION came out at 37.7%.
With `CCOC(=O)N1CCC(OC)c2ccccc2N(C)C(=O)C1` (configuration not stated) the figure was 46.4%.
With `O=C(NCCN1CCCCC1CO)c1cc(-c2ccccc2)on1` (configuration not stated) the figure was -7.81%; with `CC(=O)NCc1ccc(C(=O)N2CCCCC2Cn2cccn2)o1` (configuration not stated), 61.7%; with `Cc1cc(NCCO)nc2[nH]nc(N)c12`, 26.7%.
Under `COc1ccc(-c2nc(CNC3CCc4nc(C)nn4C3)no2)cc1` (configuration not stated) stands 56.6%.
`COCCN1CCCC(CN(C)c2nc3c(s2)c(C)nn3C)C1` (configuration not stated): the INHIBITION stood at 3.96%.
With `O=C(c1cocn1)N1CCC[C@]2(C[C@@H](Oc3ncccc3F)CO2)C1` the figure was -26.5%; with `CC(C)(C)c1nc2cc(NC(=O)Cn3ccc(=O)[nH]c3=O)ccc2o1`, 20%; with `Cn1ccc2c(NC(=O)Cn3ncc4c(c3=O)CCCCC4)cccc21`, 6.29%.
With `N#Cc1cccc(S(=O)(=O)NC(=O)C2CC(c3ccccc3)=NO2)c1` (configuration not stated) the figure was 33.4%.
With `COCCN1C[C@@H](C)[C@@]2(COCCN(C(=O)c3cnc(C)cn3)C2)C1` the figure was 8.57%; with `CNC(=O)c1cc2c(nc1N(C)C)CCN(C)CC2`, 13.3%; with `c1cc(CN2C[C@@H]3OCCN(CCN4CCCC4)[C@@H]3C2)cs1`, 11.3%.
Take `Cc1nnc([C@@H]2C[C@H]3CN(C(=O)c4c(C)noc4C)C[C@H]3O2)[nH]1`: the INHIBITION stood at 12.7%.
With `Cc1csc(CN2CC[C@H]3C[C@@H](c4nnc(C)[nH]4)O[C@@H]3C2)n1` the figure was 72.3%; with `CC(C(=O)NCc1ccc(N2CCCC2)nc1)n1cncn1` (configuration not stated), 21.6%.
Under `CCN(C)S(=O)(=O)NC(C)c1cnc(N(C)C2CCCCC2)nc1C` (configuration not stated) stands 63.1%; under `COCCCn1ccc(NS(=O)(=O)c2cc(C)c(F)cc2F)n1`, -15.3%.
For the compound `COCc1noc(Cc2c(C)nn(C)c2C)n1`, the INHIBITION was determined as 28.5%.
With `CCc1nc(NCCn2cccn2)c2c(n1)c(C)nn2C` the figure was 19.3%; with `Cc1c(F)cc(C(=O)O)cc1S(=O)(=O)Nc1ccc(C#N)cc1`, 14.55%; with `COCCCNC(=O)CN(C)C(=O)c1cc(Cl)ccc1O`, -15.8%.
Under `CC(C)c1ncncc1C(=O)NCCN1CCOCC1` stands -1.33%; under `O=C(Cc1ccccc1O)NC1CCCN(c2ccccc2F)C1=O` (configuration not stated), 26.4%; under `CC(=O)N1CCCC(Cc2cnc(-n3ccnc3)cn2)C1` (configuration not stated), -33.4%.
In the case of `CCCc1ccc(S(=O)(=O)NC(=O)CCC2CCCO2)cc1` (configuration not stated), the INHIBITION is given as 4.71%.
With `O=C(c1cccnc1)N(Cc1ccncc1)C1CC1` the figure was 14.8%.
With `c1cc(CN2CC[C@H]3C[C@H](c4nc(C5CC5)cs4)O[C@@H]3C2)ccn1` the figure was 67.5%.
With `Cc1ccc(-c2cc(C(=O)N(C)Cc3noc4c3CCCC4)[nH]n2)s1` the figure was -14.3%.
As for `CN(C)Cc1cn(-c2ccccc2C(=O)NCCC2CCCN2C)cn1` (configuration not stated), the INHIBITION is given as 10%.
For the compound `CC(C)NC(=O)[C@H]1C[C@H]2CN(C(=O)NCCc3ccccc3)C[C@@H]1O2`, the INHIBITION is listed as 5.67%.
Under `CN(C)CCn1c2c(ccc1=O)CC(NC(=O)c1cnccn1)CC2` (configuration not stated) stands 14.6%; under `c1cc2nccc(CC3CCCN(Cc4ncc[nH]4)CC3)c2cn1` (configuration not stated), 32.4%.
With `CN(C)C(=O)N1CCN(C(=O)c2ccn3ccnc3c2)CC1` the figure was 7.97%; with `CCC(C)Oc1ccc(CNCCNC(C)=O)cc1OC` (configuration not stated), 40.7%; with `Cc1cn2c(n1)C(CNCc1cnn3ccccc13)CCC2` (configuration not stated), 50.1%.
Under `O=C(Cn1cc(-c2ccccc2)ncc1=O)Nc1nc(C2CC2)n[nH]1` stands 33.7%; under `CC(C)(C)C(=O)NCCn1ccc(-c2ccncc2)n1`, 11.9%.
Take `c1ncn(CC2CN(CC3CCCCC3)CCO2)n1` (configuration not stated): the INHIBITION is reported as 25.4%.
Consider `Cc1ccc(-n2nc3n(c2=O)CCN(C(=O)c2ccc(Cl)cc2)C3)cc1`, for which the INHIBITION was 15.9%.
For `COc1ccc(Cl)c(NCC(=O)NCC(=O)N2CCCC2)c1`, the INHIBITION is 24.1%.
With `CN(C)c1ccc(CC2CCCN(c3cnccn3)C2)nn1` (configuration not stated) the figure was -14.2%.
Under `O=C(O)CCc1cc2n(n1)CCCN(C(=O)c1cc3ccccc3s1)C2` stands 67.9%; under `CN(Cc1ccccn1)C(=O)C(c1ccccc1)N1CCSCC1` (configuration not stated), 33.7%; under `O=C(CNC(=O)c1ccc(Cl)cc1)Nc1nccs1`, 14.5%.
Under `CN(CC1CCCCO1)c1nc(-c2cccnc2)nc2c1CCNC2` (configuration not stated) stands 72.3%.
As for `CCn1c(C(=O)N2CCCN(CC(N)=O)CC2)cc2ccccc21`, the INHIBITION is given as -27.8%.
Under `COCC(=O)Nc1cc(Br)cnc1OCC(F)(F)F` stands 26%.
Under `NCCc1cccc(CN2CCN(c3cccc(Cl)c3)C(=O)C2)c1` stands 50.5%.
Turning to `Nc1ncccc1CN1CCOCC1CC(=O)NCc1ccccn1` (configuration not stated), the INHIBITION came out at 47.6%.
Under `O=C1Nc2ccccc2CNC12CCN(CC1CCNC1)CC2` (configuration not stated) stands 29.2%; under `CCN(C)C[C@@H]1CN(S(=O)(=O)c2ccc(C#N)cc2)C[C@@H]1CO`, 58.6%; under `Cc1ncc(CNCC(C)O)c2cc(C(=O)c3ccc(Br)cc3)oc12` (configuration not stated), 50.5%.
With `Cc1cc(C(=O)NC2CCC3(CCC(=O)N3)CC2)no1` (configuration not stated), the INHIBITION is recorded as -20.8%.
